Bioassay records from PubChem.
Sampled rows, rich in hits. Any-hit rate of the full collection: about 19%.
HT1080-NT tox: qHTS for induction of synthetic lethality in tumor cells producing 2HG: qHTS for the HT-1080-NT fibrosarcoma cell line; HT-1080-NT fibrosarcoma viability, CellTiter-Glo ATP luminescence, 48 h; Potency, µM (top dose mostly 46.1 µM), inactives show top-dose activity, negative = less viability, most hits filed as cytotoxic; actives 1.6% (n = 360,000);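 further: NT is the 2HG producing partner of a matched IDH1 knockdown line; potency means the concentration at half of the fitted maximal effect; 0% = DMSO-treated cells and -100% = media-only wells without cells; nearly all actives have a fitted effect of over 55% in size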
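HT-1080-NT; 750 cells/well; 5% FBS RPMI; 48 h compound, 37 degrees C; CellTiter-Glo luminescence; curve fitting and curve-class assignment.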
IL-1B inflam inh: qHTS for Inhibitors of Inflammasome Signaling: IL-1-beta AlphaLISA Primary Screen. THP-1 LPS/ATP IL-1B secretion, AlphaLISA, 16 h; active compounds read low. activity change, % at 57.5 µM. actives 4.7% (n = 360,000); in the data active means activity change below about -50%; inconclusive means mostly about -30% to -49%
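THP-1 cells pretreated 1 hr with compounds (up to 57.5 uM final), then stimulated with LPS (250 ng/mL final) plus ATP (1.25 mM final); secreted IL-1B measured by AlphaLISA after 16 hr, decreased signal indicating inhibition.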
HT1080 IDH1KD tx: qHTS for induction of synthetic lethality in tumor cells producing 2HG: qHTS for the HT-1080-IDH1KD cell line. Potency, µM (doses to about 46.1 µM), inactives show at the highest dose activity, negative = toxicity, usual class: cytotoxic. actives 2% (n = 360,000). AID 686971, 2013. HT-1080 IDH1 knockdown viability, ATP luminescence, 48 h;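 further: potency means the concentration at half of the fitted maximal effect; 0% = DMSO wells and -100% = cell-free medium wells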
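% activity derives from luminescence (CellTiter-Glo), normalised to DMSO and no-cell wells. HT-1080-IDH1KD cells, 750/well, had 48 h compound exposure at 37 °C.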
ELG1 DNA repair: qHTS screen for small molecules that inhibit ELG1-dependent DNA repair in human embryonic kidney (HEK293T) cells expressing luciferase-tagged ELG1. AID 504467, 2011. Potency, µM (series often up to 46.1 µM), inactives show at the top dose activity change, negative = inhibition, actives largely listed as inhibitors. actives 2.3% (n = 330,000). HEK293T ELG1-luciferase reporter, luminescence, 16 h; DNA damage induced by 5-fluorouridine; further: potency means the concentration at half of the fitted maximal effect; nearly all actives have a fitted effect of over 55% in size
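Cells (2,000 per well) received 5-fluorouridine plus test compound or DMSO and were incubated 16 hr at 37 °C, 5% CO2. Luciferase activity was read by luminescence 30 min after ONE-Glo addition; signal suppression marked inhibition of damage-induced ELG1 function.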
TDP1 cell CPT: qHTS for Inhibitors of human tyrosyl-DNA phosphodiesterase 1 (TDP1): qHTS in cells in presence of CPT; chicken DT40 Tdp1-/-;hTDP1 cells + 20 nM CPT, ATP luminescence, 48 h; Potency, µM (doses to about 46.2 µM), without a hit: at the highest dose activity change, negative = growth inhibition, hits mostly inhibitors; actives 12% (n = 420,000); further: potency means the concentration at half of the fitted maximal effect; nearly all actives have a fitted effect of over 55% in size
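Chicken DT40 Tdp1-/- cells complemented with human TDP1, 400 cells/well, exposed to compounds plus 20 nM camptothecin for at least 48 h at 37 C; viability read as ATP content by CellTiter-Glo luminescence.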
DT40 TDP1 no CPT: qHTS for Inhibitors of human tyrosyl-DNA phosphodiesterase 1 (TDP1): qHTS in cells in absence of CPT | DT40 Tdp1-/- hTDP1 cells, no CPT, ATP luminescence, 48 h | Potency, µM (top dose mostly 46.2 µM), inactives show top-dose activity change, negative = growth inhibition, usual class: inhibitors | actives 15% (n = 420,000) | AID 686978, 2013; further: potency means the concentration at half of the fitted maximal effect; nearly all actives have a fitted effect of over 55% in size
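Growth kinetics read by CellTiter-Glo luminescence after ≥48 hr at 37 °C. Cells: DT40 Tdp1-/- stably carrying human TDP1, 400 per well, compound exposure in the absence of CPT (DMSO vehicle).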
Starred values were filed as active, the others as inactive; ? = inconclusive; nt = not tested or not shown; ! = a repeat was not active; [ ] = dose if it differs, or a comment. Unless noted, the call rests on the fitted dose curve; in most records, active means well fitted curve in the direction sought with a large enough effect; inconclusive means small, poorly fitted or top-dose-only effect, or another doubt; inactive means no such curve, though single readings can be large; an effect the other way counts as inactive or inconclusive. Unless noted, on the % scale 0 is the no-effect control and ±100 the full control effect.

SMILES	HT1080-NT tox	IL-1B inflam inh	HT1080 IDH1KD tx	ELG1 DNA repair	TDP1 cell CPT	DT40 TDP1 no CPT
COc1ccc(CN(Cc2ccccc2)C(=O)CN2CCN(C)CC2)cc1COc1ccc(NC(C)=O)cc1	-16%	nt	-14%	nt	?	18µM*
CC(C)Oc1cccc(NC(=O)C2(C)CCN2C(=O)C(C)C)c1 (centres undefined)	11%	6	1%	nt	-26%	-16%
CCOC(CNCc1cc(C)c2[nH]c3ccccc3c2c1C)OCC	-3%	-96*	?	nt	16µM*	12µM*
Cn1cc(C2=C(c3ccc(Cl)cc3Cl)C(=O)NC2=O)c2ccccc21	3%	-1	-27%	?	?	11µM*!
CCc1ccc(/C=C2/SC(N3CCOCC3)=NC2=O)cc1	11%	-50*	7%	0%	4%	?
Cc1cc(Cl)ccc1OCC(=O)Nc1ccncc1	?	?	-11%	?	?	5.8µM*
CCCC(=O)N1CCC1(C)C(=O)Nc1ccc(C)c(C)c1 (centres undefined)	19%	9	17%	nt	?	?
N#Cc1ccccc1NC(=O)C(=O)NCCc1csc(-c2ccc(F)cc2)n1	nt	nt	nt	nt	-14%	?
Cc1cccc(C)c1OCCCCn1c(C2CC(=O)N(c3ccc(F)cc3)C2)nc2ccccc21 (centres undefined)	nt	nt	nt	nt	13µM*	15µM*
COc1ccc(S(=O)(=O)NCC(c2ccc(F)cc2)N2CCN(C)CC2)cc1 (centres undefined)	2%	-5	5%	13%	5%	13%
CCCc1nc2c(=O)n(C)c(=O)nc-2n(C)n1	3.7µM*	-106*	2.1µM*	4.6µM*	1.6µM*	1.2µM*
COC(=O)c1ccccc1NC(=O)c1ccc(-c2cccc(Cl)c2)o1	24%	29	12%	?	-8%	-28%
Cc1ccc(S(=O)(=O)NC(=O)NC2=NC(C)(C)N(c3ccc(Cl)c(Cl)c3)C(N)=N2)cc1	3.3µM*	16	1.6µM*	nt	0.92µM*	1µM*
CC[C@H](C)C1OC(=O)[C@@H](C)[C@@H](CC)NC(=O)[C@H](C)N(C)C(=O)C(C)(C)C(=O)C(C)NC(=O)[C@H](Cc2ccc(OC)cc2)N(C)C(=O)[C@H](C(C)C)N(C)C(=O)CNC(=O)[C@H](CC(C)C)N(C)C(=O)CNC1=O (some centres undefined)	0.26µM*	-10	0.18µM*	nt	0.15µM*	0.18µM*
CC(C)(C)NC(=O)CN(C(=O)CCC(=O)Nc1nccs1)c1ccccc1F	4%	-22	11%	nt	-12%	9%
CC(=O)N1CCC2(CCN(Cc3ccc(C#N)cc3)CC2)CC1	nt	nt	nt	nt	5%	3%
CCCCCCOc1ccc(/C(N)=N/O)cc1	0%	0	-5%	?	16µM*	21µM*
COc1ccc(-c2c(C)nn3c(C(F)(F)F)cc(-c4ccccc4)nc23)cc1OC	nt	nt	nt	nt	-122%	?
CCCCCCCCN1C(=O)[C@H](CC(=O)NCc2cccs2)C[C@@]2(C(=O)OCC)CCCC=C12	?	-62*	?	nt	?	16µM*
COc1ccc(C(=O)NC2CCCc3c2cnn3-c2cccc(C)c2C)o1 (centres undefined)	21µM*	0	?	0%	21µM*	23µM*
COc1ccc(S(=O)(=O)N2CCOC2CNC(=O)C(=O)NCc2ccco2)cc1OC (centres undefined)	14%	-8	17%	6%	-7%	-10%
O=C(Nc1ccccc1C(=O)OCC(=O)c1c[nH]c2ccccc12)c1ccco1	?	-2	-6%	?	8.2µM*	?
O=C(C1CCCN(S(=O)(=O)c2ccc(Br)s2)C1)N1CCN(c2ccccc2F)CC1 (centres undefined)	nt	nt	nt	nt	?	23µM*
Cc1sc2nc(CC(=O)N3CCCC3)[nH]c(=O)c2c1C	0%	15	1%	8%	-16%	-13%
CC1CN(C(=O)c2cc(-c3ccncc3)nc3ccccc23)CC(C)O1 (centres undefined)	-3%	11	2%	1%	-2%	0%
SMILES	HT1080-NT tox	IL-1B inflam inh	HT1080 IDH1KD tx	ELG1 DNA repair	TDP1 cell CPT	DT40 TDP1 no CPT
Cc1cc(Nc2cccc(Cl)c2)nc2ccc(NC(=O)c3cccnc3)cc12	nt	nt	nt	nt	13µM*	8.2µM*
Cc1ccc(C)c(Nc2cc(C(=O)NCCCN(C)C3CCCCC3)c3ccccc3n2)c1	nt	nt	nt	nt	?	15µM*
Cc1cccc(C(=O)Oc2ccc(/C=N/O)cc2)c1	-5%	-16	-21%	?	-13%	-5%
COc1ccccc1C(=O)NC(CCSC)C(=O)NCC(c1cccs1)N1CCOCC1 (centres undefined)	-1%	1	-7%	8%	-22%	-24%
Cc1ccccc1NC(=O)c1nc(SCc2ccccc2F)ncc1Cl	nt	nt	nt	nt	?	-29%
O=C(CCCCCNc1nc(=S)[nH]c2ccccc12)NCc1ccccc1Cl	nt	nt	nt	0%	nt	nt
Clc1cccc(-n2ncc3c(N4CCN(Cc5ccccc5)CC4)ncnc32)c1	nt	nt	nt	nt	23µM*	?
COC(=O)c1cc(S(=O)(=O)N2CCCCC2)c[nH]1	0%	22	0%	20%	5%	9%
CCC(C)(C)N1CC(=O)N(Cc2ccccc2)C(c2ccc(OC)cc2)C1=O (centres undefined)	1%	-8	2%	-1%	9.2µM*	18µM*
Cc1ccc(-c2nc3ccccn3c2Nc2ccccc2)o1	-1%	-16	-19%	2%	-21%	?
CC1(C)CCC2(C(=O)O)CC[C@]3(C)C(=CCC4[C@]5(C)CCC(O)C(C)(C)C5C(O)C[C@]43C)C2C1 (some centres undefined)	nt	nt	nt	nt	-2%	-16%
CC(NC(=O)c1cc(F)c(F)c(F)c1F)c1ccc(-n2ccnc2)cc1 (centres undefined)	-12%	?	-6%	5%	23µM*	?
O=C1CCCCC(=O)[C@H](OC(=O)c2ccccc2)C[C@H](c2ccccc2)O1	-5%	33	-4%	nt	-12%	?
NC(=O)C1CC12c1ccccc1-c1ccccc12 (centres undefined)	0%	20	0%	-1%	15%	-6%
O=C(c1ccc(Cl)cc1)C(Cn1cncn1)C(Sc1ccccc1)c1ccccc1 (centres undefined)	?	-61*	?	?	?	?
